# Reference: PubChem BioAssay (NCI)
# About 83,000 compounds went through this panel and 20% of them were active in at least one assay; those are over-represented in the sample as a whole.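 Method: cells in 96-well plates; compound added at one concentration; 48 h incubation; percent growth measured; values under 10 scored active.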 Values without a mark were called inactive. Calls of active or inactive are those of the source.
# Test system: HOP-92 NSCLC
# Test: NCI-60 one-dose screen, 48 h (100 = growth as untreated, 0 = no growth, -100 = all killed)
# Conditions: 10 µM unless noted
row,SMILES,growth
1,N#C/C(=C1C=C/C(=N/O)C(Cl)=C/1)c1ccc(Cl)cc1,70.5%
2,c1coc(CNc2ccnc(Nc3ccc(OCCN4CCCCC4)cc3)n2)c1,69.5%
3,C=C1CCC2C(C)(CO)C(O)CCC2(C)C1C/C=C1/C(=O)OCC1O/C=C/c1ccccc1 (configuration not stated),76.1%
4,C=C(C)[C@@H]1CC[C@]2(C(=O)N3CCNCC3)CC[C@]3(C)[C@H](CC[C@@H]4[C@@]5(C)C/C(=C/c6ccncc6)C(=O)C(C)(C)[C@@H]5CC[C@]43C)[C@@H]12,95.8%
5,CCOC(=O)C1C(=O)C=C(c2ccc(OC)cc2)CC1c1sc(N(C)Cc2ccccc2)nc1Cl (configuration not stated),29.8%
6,COc1cc(/C=C/C(=O)/C=C/c2cc(OC)c3c(c2)OCO3)cc2c1OCO2,83.9%
7,C[n+]1c(/C=C/c2c(O)ccc3ccccc23)ccc2ccccc21,-10.2% (active)
8,CCN(CC)CCC(CNc1c2ccc(Cl)cc2nc2ccc(OC)cc12)c1ccccc1 (configuration not stated),-1.53% (active)
9,C=C1CC2(OC1=O)C(=O)N(CCCN1C(=O)C3(CC(=C)C(=O)O3)c3ccccc31)c1ccccc12 (configuration not stated),-27% (active)
10,CN(CCCCCl)P(=O)(OCc1ccc([N+](=O)[O-])o1)C(F)(F)C[C@H](NC(=O)CNC(=O)c1ccc(N=[N+]=[N-])cc1)C(=O)NCCc1ccc(O)cc1 (some centres not stated),108%
11,COc1ccc(C(=O)N2NC(=O)/C(=C/c3ccc(Br)cc3)N=C2c2ccccc2)cc1,64.4%
12,N#Cc1c(-c2ccccc2)cc(-c2ccccc2)n(CC(=O)NO)c1=O,32%
